Parameters in all cases: species or system human, MV4-11 + K-562 + COLO205 + SK-N-BE2 + OVCAR-8
The subject of one assay is BUB1. The following applies: read-out: apparent Kd; compound concentrations:100 nM and 1000 nM (sheet 'Samples'); n = 1.
In another assay the test system is PRKX. The following applies: read-out: apparent Kd; compound concentrations:100 nM and 1000 nM (sheet 'Samples'); n = 1.
The subject of another assay is ROCK2. The following applies: read-out: apparent Kd, n = 1.
Another assay concerns RPS6KA4. The following applies: read-out: apparent Kd, n = 1.
For the next assay, the system named is MARK2. The following applies: read-out: apparent Kd; compound concentrations:100 nM and 1000 nM (sheet 'Samples'); n = 1.
Another assay deals with CDK17. To be noted: read-out: apparent Kd, n = 1.
A further assay relates to STK3. To be noted: read-out: apparent Kd, n = 1.
A further assay concerns TNIK. The following applies: read-out: apparent Kd, n = 1.
Another assay relates to CSNK1A1. The following applies: read-out: apparent Kd, compound concentrations: 100 nM and 1000 nM (sheet 'Samples'), n = 1.
Another assay relates to HCK. The following applies: read-out: apparent Kd; compound concentrations: 100 nM and 1000 nM (sheet 'Samples'), CATDS: 4.52340510871738E-2; n = 1.
The subject of a further assay is SRC. The following applies: read-out: apparent Kd; compound concentrations: 100 nM and 1000 nM (sheet 'Samples'), CATDS: 5.0295032408805701E-2; n = 1.
In a further assay the test system is CSNK1E. The following applies: read-out: apparent Kd, n = 1.
A further assay has as its system MAPK8. To be noted: read-out: apparent Kd, n = 1.
The subject of a further assay is RIOK2. The following applies: read-out: apparent Kd, n = 1.
In the next assay the test system is PHKG2. To be noted: read-out: apparent Kd; compound concentrations:100 nM and 1000 nM (sheet 'Samples'); n = 1.
In another assay the test system is STK16. To be noted: read-out: apparent Kd, n = 1.
The mark [1] stands for this setting: compound concentrations:100 nM and 1000 nM (sheet 'Samples').

For 15 compounds, potency estimated from few doses results are on record in PMC11062922 (Nature Chemical Biology, 2023).

Each structure is given as a SMILES string. Where two headings read alike, the source gives them in different places.

As to `CCn1c(-c2nonc2N)nc2cncc(C(=O)N3CC[C@H](N)C3)c21.Cl` [SB-772077-B], the potency estimated from few doses is 1790 nM with BUB1, 177 nM with PRKX, 11.6 nM with ROCK2 (setting [1]) and 82.6 nM in the assay with RPS6KA4 (setting [1]).

`Nc1nccc(-c2ccc3c(N)n[nH]c3c2)n1` [GSK1034945A]: the values for the potency estimated from few doses in the assay on MARK2 and with PRKX were 1440 nM and 1040 nM, respectively.

As to `NS(=O)(=O)c1ccc(N/C=C2\C(=O)Nc3ccc4ncsc4c32)cc1` [GW297361X], the potency estimated from few doses in the assay on CDK17 (compound concentrations: 100 nM and 1000 nM (sheet 'Samples'), CATDS: 3.2920302363338198E-2) is 1410 nM; with RPS6KA4 (compound concentrations: 100 nM and 1000 nM (sheet 'Samples'), CATDS: 3.5375158245813998E-2), 1150 nM; in the assay on STK3 (compound concentrations: 100 nM and 1000 nM (sheet 'Samples'), CATDS: 4.8533419751013301E-2) it was 558 nM; with TNIK (compound concentrations: 100 nM and 1000 nM (sheet 'Samples'), CATDS: 3.6664419763171099E-2) it was 1050 nM.

As to `COc1ccc(Nc2nccc(NCCNC(=O)Nc3cc(C)ccc3C)n2)cc1` [GSK1379899A], the potency estimated from few doses is 2320 nM in the assay on CSNK1A1 (CATDS: 3.9039606822866203E-2), 1500 nM in the assay with HCK and 1150 nM in the assay on SRC.

Consider `Cc1cc(NC(=O)c2cccc(NC(=O)/C=C/CN(C)C)c2)ccc1Nc1nccc(-c2cccnc2)n1` [JNK-IN-7], for which the potency estimated from few doses in the assay with CSNK1E (setting [1]) was 2010 nM; in the assay with MAPK8 (compound concentrations: 100 nM and 1000 nM (sheet 'Samples'), CATDS: 0.361738634517147), 10.7 nM; in the assay with RIOK2 (setting [1]), 720 nM.

In the case of `CC(C)(CO)CNC(=O)c1ccc2c(c1)/C(=N/Nc1ccc(S(N)(=O)=O)cc1)C(=O)N2` [GW301784X], the potency estimated from few doses in the assay with CDK17 (setting [1]) is 212 nM.

Turning to `Cl.Cl.NC[C@H](CC1CCCCC1)NC(=O)c1ccc(-c2ccnc3[nH]ccc23)s1.NC[C@H](CC1CCCCC1)NC(=O)c1ccc(-c2ccnc3[nH]ccc23)s1` [GSK1581428A], the potency estimated from few doses in the assay with PRKX is 14.8 nM; with ROCK2 (setting [1]), 22.8 nM.

As to `COc1cc[nH]c1/C=C1\C(=O)Nc2ccc(F)c(C#C[C@@H](O)[C@@H](N)[C@@H](C)O)c21` [RO0283120-000], the potency estimated from few doses with CDK17 (setting [1]) was 774 nM; in the assay with MAPK8 (setting [1]), 942 nM; with MARK2 it was 803 nM; in the assay on PHKG2 it was 669 nM; in the assay on RPS6KA4 (setting [1]) it was 421 nM; in the assay with STK16 (setting [1]) it was 1230 nM. Besides, in the assay on STK3 (setting [1]), the potency estimated from few doses was 680 nM.

As for `CNCC1CCn2c(c(C3=C(c4cn(C)c5ccccc45)C(=O)NC3=O)c3ccccc32)C1` (stereo not shown) [RO0318676-000], the potency estimated from few doses in the assay on CDK17 (compound concentrations: 100 nM and 1000 nM (sheet 'Samples'), CATDS: 2.8092729884281801E-2) was 1740 nM.

Turning to `COc1cc[nH]c1/C=C1\C(=O)Nc2ccc([N+](=O)[O-])c(N3CC[C@@H](O)C3)c21` [RO0504985-000], the potency estimated from few doses in the assay with CDK17 (compound concentrations: 100 nM and 1000 nM (sheet 'Samples'), CATDS: 2.9599513328136099E-2) is 2050 nM; in the assay with STK16 (compound concentrations: 100 nM and 1000 nM (sheet 'Samples'), CATDS: 3.4591069451125701E-2) it was 1100 nM.

Take `CNc1nccc(-c2ccc3c(N)n[nH]c3c2)n1` [GSK2206003A]: in the assay with RIOK2 (compound concentrations: 100 nM and 1000 nM (sheet 'Samples'), CATDS: 5.2095061468969701E-2), the potency estimated from few doses was 1360 nM.

As to `NS(=O)(=O)c1ccc(NC=C2C(=O)Nc3ccc4ncsc4c32)cc1` [GW589933X], the potency estimated from few doses with CDK17 (compound concentrations: 100 nM and 1000 nM (sheet 'Samples'), CATDS: 2.5834512792532401E-2) is 479 nM; in the assay on CSNK1E (compound concentrations: 100 nM and 1000 nM (sheet 'Samples'), CATDS: 1.7679596648165999E-2), 1500 nM; with RPS6KA4 (compound concentrations: 100 nM and 1000 nM (sheet 'Samples'), CATDS: 2.5851222500782998E-2) it was 479 nM; with STK3 (compound concentrations: 100 nM and 1000 nM (sheet 'Samples'), CATDS: 3.1819272048607197E-2), 295 nM; with TNIK (compound concentrations: 100 nM and 1000 nM (sheet 'Samples'), CATDS: 5.8590994029209698E-2) it was 89.2 nM.

Consider `Cc1occc1-c1nc(N)c(OC[C@@H](N)Cc2c[nH]c3ccccc23)cc1-c1cc2c(C)n[nH]c2cn1` [GSK1660450B], for which the potency estimated from few doses with CSNK1E (setting [1]) was 144 nM; in the assay on MARK2 it was 639 nM; in the assay on STK3 (setting [1]), 93.5 nM; in the assay with TNIK (setting [1]) it was 696 nM.

With `CCC(CC)(CC)n1cnc2c(N)ncnc21` [SKF-97620], the potency estimated from few doses with CSNK1A1 (CATDS: 2.3982037208091899E-2) was 2040 nM; with ROCK2 (compound concentrations: 100 nM and 1000 nM (sheet 'Samples'), CATDS: 2.44983042375609E-2), 1890 nM; with STK16 (compound concentrations: 100 nM and 1000 nM (sheet 'Samples'), CATDS: 2.4791853580208099E-2), 1810 nM.

Turning to `CN(C)c1ccc2c(c1)/C(=C/Nc1ccc(S(N)(=O)=O)cc1)C(=O)N2` [GW416469X], the potency estimated from few doses in the assay on STK3 (compound concentrations: 100 nM and 1000 nM (sheet 'Samples'), CATDS: 7.8286215558842895E-2) was 1330 nM.
